# Activity calls are given as the source filed them. The rule behind the calls is not given here.
# Assay: Concentration response cycloheximide confirmation counterscreen for small molecule inhibitors of Shiga toxin
# Settings: protein synthesis reporter, cells; series mostly up to 76.6 µM
row,Structure (SMILES),outcome
1,CN(C(=O)c1ccc2c(=O)n3c(nc2c1)CCCCC3)c1ccccc1,inactive
2,CCn1c2ccccc2c2cc(NC(=O)c3cccc([N+](=O)[O-])c3)ccc21,inactive
3,CC(C)CNC(=O)c1noc2c1CCCC2,inactive
4,O=C(Nc1ccccc1)c1ccc[nH]1,inactive
5,C=CCNC(=O)c1ccc(C)c(Br)c1,inactive
6,CN(C)S(=O)(=O)c1ccc(C(=O)Nc2ccc(CN3CCCC3)cc2)cc1,inactive
7,O=C(NC1CCCC1)c1cc(Cl)ccc1[N+](=O)[O-],inactive
8,Cc1cc(C(=O)COC(=O)CNS(=O)(=O)c2ccc3ccccc3c2)c(C)n1-c1ccccc1,inactive
9,COc1ccccc1CNC(=O)c1csc2c1CCCC2,inactive
10,O=C(CC(c1ccccc1)c1cc(Cl)ccc1O)N1CCCC1 (stereo unspecified),inactive
11,CC(=O)c1ccc(N2CCN(S(=O)(=O)c3ccc4c(c3)CC(C)N4C(C)=O)CC2)cc1 (stereo unspecified),inactive
12,CCOC(=O)C1(CCCc2ccccc2)CCN(C(=O)CCn2cncn2)CC1,inactive
13,COc1ccc(C(C)(C)C)cc1NC(=O)c1ccc2c(c1)SC1=NS(=O)(=O)CCN12,inactive
14,CC1CCC/C=C/C2CC(O)CC2C(O)/C=C/C(=O)O1 (stereo unspecified),inactive
15,Cc1cccc(NC(=O)CCN2C(=O)c3ccccc3S2(=O)=O)c1C,inactive
16,CN(C)S(=O)(=O)c1ccc(C(=O)OCC(=O)c2ccc3c(c2)NC(=O)CO3)cc1,inactive
